NSD2 inh – inhibitors of human histone methyltransferase NSD2 | 0.54% of 310,000 active | NSD2 peptide methylation, AlphaScreen, 120 min | inhibition, % at 12.5 µM | O96028; in the data active = inhibition above about 50%
CDK5 inh – inhibitors of human CDK5/p35 kinase; Q00535+Q15078; Recombinant CDK5/p35, ADP-Glo luminescence, 60 min; inhibition, % at 10 µM; 0.01% of 330,000 active; AID 488839;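 active = highest replicate inhibition of at least 50% and at least 75% of replicates reaching 50%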
Mot1-301 SUMO – SUMOylation pathway inhibition by Mot1-301 growth rescue. S. cerevisiae Mot1-301 growth rescue, ATP luminescence, 38.5C; percent above DMSO median, 100 means doubled. growth rescue, % at 18.8 µM. 1% of 320,000 active. AID 2716;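 active = every valid replicate shows activation above 250% relative to neutral control wells; inactive = the rest, any valid replicate at or below 250%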
ALR inh – inhibitors of human sulfhydryl oxidase ALR | inhibition, % (concentration not given with the values) | 3.8% of 290,000 active | AID 485317 | purified ALR, DTT oxidation, H2O2 HRP-luminol luminescence | P55789;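 active = mean replicate inhibition above about 79%, with every replicate also reaching it, limit read from the data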
Target sequence (P55789 whole entry, looked up): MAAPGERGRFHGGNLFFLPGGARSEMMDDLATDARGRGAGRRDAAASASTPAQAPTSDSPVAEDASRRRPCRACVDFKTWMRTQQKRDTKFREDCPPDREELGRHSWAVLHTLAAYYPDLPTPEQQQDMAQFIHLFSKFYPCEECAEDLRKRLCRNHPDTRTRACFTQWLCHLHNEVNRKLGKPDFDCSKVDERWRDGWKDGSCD
N-glyco inh – blocks N-linked glycosylation in D54 reporter cells | AID 588692 | 0.23% of 360,000 active | D54 ERlucT glycosylation luciferase reporter, 24 h; percent of 100 nM tunicamycin response | reporter increase, % at 12.5 µM;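 active = mean luciferase reporter signal, scaled so untreated is 0 and the glycosylation-blocking control 100, at or above a set limit in every replicate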;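 note: luciferase carries N-glycosylation sites so blocking glycosylation raises the light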
Casp6 inh – blocks human caspase-6 cleavage activity; P55212; purified caspase-6, Z-VEID-R110 cleavage fluorescence; inhibition, % at 12.5 µM; 0.53% of 350,000 active;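 active = mean inhibition across replicates at least about 35%, with every replicate also reaching that limit, limit read from the data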
Target sequence (P55212 24-179 limits assumed): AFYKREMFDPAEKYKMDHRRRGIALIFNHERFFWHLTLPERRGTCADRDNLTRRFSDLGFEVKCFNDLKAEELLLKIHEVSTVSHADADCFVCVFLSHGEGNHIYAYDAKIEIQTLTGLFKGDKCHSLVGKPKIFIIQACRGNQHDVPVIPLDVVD
Target sequence (P55212 194-293 limits assumed): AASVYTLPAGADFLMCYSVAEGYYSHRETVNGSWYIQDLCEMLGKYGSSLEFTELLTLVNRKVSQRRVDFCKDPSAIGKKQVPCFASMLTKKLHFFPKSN
Each line names hits and unclear results; the compound was inactive in the other large screens. The list is not random: actives were taken first. Their share in the collection is about 3.9%.

S=c1nccc(-c2cccs2)[nH]1	ALR inh 99
CC(=O)c1ccc(N2CCN(C3CCC(C(C)(C)C)CC3)CC2)cc1 (stereo unspecified)	Mot1-301 SUMO 256
CCC(CC)C1C(C#N)=C(N)Oc2cc(C)oc(=O)c21 (stereo unspecified)	none (no result: Casp6 inh)
O=C(CC1CC1)N1[C@H](CO)[C@H](c2ccccc2)C12CN(Cc1cc(F)ccc1F)C2	none (no result: NSD2 inh, CDK5 inh, Mot1-301 SUMO, ALR inh, N-glyco inh)
CCN(CC)CCNC(=O)CS(=O)Cc1nc(-c2ccccc2Cl)oc1C (stereo unspecified)	ALR inh 99 (no result: Casp6 inh)
CCN(CC)CCn1c2c(c(SCC(=O)Nc3nc4ccccc4s3)nc1=O)CCC2	ALR inh 98
CCCOc1c(Br)cc(C(N)=O)cc1OCC	Mot1-301 SUMO 316 (no result: ALR inh, Casp6 inh)
Cc1noc(C)c1NC(=O)Nc1ccc2c(c1)C(=O)N([C@H](C)CO)C[C@H](C)[C@H](CN(C)S(=O)(=O)c1cn(C)cn1)O2	none (no result: NSD2 inh, CDK5 inh, Mot1-301 SUMO, ALR inh, N-glyco inh)
C[C@@H]1CN([C@H](C)CO)C(=O)CCCn2nncc2CO[C@@H]1CN(C)Cc1ccc(Cl)c(Cl)c1	none (no result: NSD2 inh, CDK5 inh, Mot1-301 SUMO, ALR inh, N-glyco inh)
c1ccc(C(c2nnnn2C2CCCC2)N2CCCCCC2)nc1 (stereo unspecified)	none (no result: Casp6 inh)
Brc1c(CSc2nnc(-c3ccco3)o2)nc2ccccn12	ALR inh 97 (no result: Casp6 inh)
COc1nc(-c2ccccc2Cl)ccc1C#N	ALR inh 98 (no result: Casp6 inh)
O=C(C[C@@H]1C=C[C@@H](NS(=O)(=O)c2cccc(F)c2)[C@@H](CO)O1)N1CCCCC1	none (no result: NSD2 inh, CDK5 inh, Mot1-301 SUMO, ALR inh, N-glyco inh)
CN1c2cccc3cccc(c23)N(C)C1c1cccs1	ALR inh 90 (no result: Casp6 inh)
CC(C)NC(=O)N1[C@H](CO)[C@@H]2c3ccccc3N(C(=O)c3ccncc3)C[C@@H]21	none (no result: NSD2 inh, CDK5 inh, Mot1-301 SUMO, ALR inh, N-glyco inh)
Cn1nc(C(C)(C)C)cc1C(=O)Sc1cccc(Br)c1	ALR inh 98.6
Cn1c(=O)c2c(-c3ccccc3)n(-c3ccccc3)cc2n(C)c1=O	none (no result: NSD2 inh, CDK5 inh, Mot1-301 SUMO, ALR inh)
Cc1noc(NS(=O)(=O)c2ccc(NC(=O)COc3ccccc3)cc2)c1C	none (no result: Casp6 inh)
Cc1cc(C)nc(SCC(=O)Nc2ccc(S(=O)(=O)Nc3onc(C)c3C)cc2)n1	ALR inh 94 (no result: NSD2 inh)
Cc1nn(C)c(C(=O)Nc2cccc(Nc3ccccc3)c2)c1[N+](=O)[O-]	ALR inh 98
O=C(O)c1ccc(NC2=C/C(=N/S(=O)(=O)c3cccs3)c3ccccc3C2=O)cc1	Casp6 inh 100 (no result: NSD2 inh, CDK5 inh, Mot1-301 SUMO, ALR inh)
O=C(C[C@H]1CC[C@@H]2[C@H](COC[C@H](O)CN2CC2CCOCC2)O1)N1CCOCC1	none (no result: NSD2 inh, CDK5 inh, Mot1-301 SUMO, ALR inh, N-glyco inh)
Cc1cc(C(=O)CSC(C)c2nc3ccccc3c(=O)[nH]2)c(C)n1C (stereo unspecified)	ALR inh 99 (no result: Casp6 inh)
O=C(C[C@H]1CC[C@@H]2[C@H](COC[C@H](O)CN2C(=O)Nc2ccc(F)cc2)O1)NCCCN1CCOCC1	none (no result: NSD2 inh, CDK5 inh, Mot1-301 SUMO, ALR inh, N-glyco inh)
Cc1oc(-c2ccc(F)cc2)cc1-c1nn2c(-c3ccco3)nnc2s1	Casp6 inh 57 (no result: CDK5 inh, Mot1-301 SUMO, ALR inh, N-glyco inh)
CC(C)/C=C1\CC/C(=C\c2ccc(N(C)C)cc2)C1=O	none (no result: ALR inh)
O=C(C[C@H]1C=C[C@H](NC(=O)c2cccc(F)c2)[C@H](CO)O1)NCc1ccc(Oc2ccccc2)cc1	none (no result: NSD2 inh, CDK5 inh, Mot1-301 SUMO, ALR inh, N-glyco inh)
Cc1oc(-c2ccc(Cl)cc2)nc1CS(=O)CC(=O)NCCCN1CC(C)CC(C)C1 (stereo unspecified)	none (no result: CDK5 inh)
CCCCc1cc(=O)oc2c3c(cc(OCC(=O)N4CCC[C@H]4C(=O)O)c12)OC(C)(C)CC3	Mot1-301 SUMO 721 (no result: NSD2 inh)
COc1ccc(-c2csc(N(CCCN(C)C)C(=O)c3ccccc3C)n2)cc1	none
N#Cc1c2n(c3c(=O)n(Cc4ccccc4)cnc13)CCCC2	ALR inh 84
CC(C)c1nnc(NC(=O)c2nc(S(=O)(=O)Cc3ccccc3)ncc2Cl)s1	ALR inh 98 (no result: NSD2 inh, Mot1-301 SUMO)
CC(=O)c1ccc(OCC(O)CN2CCN(c3ccc(F)cc3)CC2)cc1 (stereo unspecified)	ALR inh 98
Oc1ccc(/C=N/N=C/c2ccc(O)cc2)cc1	ALR inh 96
Cc1ccc(NC(=O)Cn2c(=O)cnc3ccccc32)cc1S(=O)(=O)N1CCCCC1	none (no result: Mot1-301 SUMO, ALR inh)
O=[N+]([O-])c1cc(CSC2=NCCN2)ccc1O	none (no result: Mot1-301 SUMO, ALR inh)
COCCCNCCOCCSc1ccc(Cl)cc1	Mot1-301 SUMO 279.5 (no result: ALR inh)
COc1cc2c(cc1OC)C(c1ccc(O)cc1)NCC2 (stereo unspecified)	none
C/C(CC(=O)Nc1ccc(N(C)C)cc1)=N\NC(=O)c1ccccn1	ALR inh 96 (no result: Casp6 inh)
Cn1c(/C(C#N)=C/c2ccncc2)nc2ccccc21	none
COc1c(OC)c(O)c2c(=O)cc(-c3c(O)cccc3O)oc2c1OC	ALR inh 96.6 (no result: NSD2 inh)
O=Cc1ccc(O)c(O)c1	ALR inh 99 (no result: NSD2 inh)
CN(C)S(=O)(=O)c1ccc(N2CCCC2)c(C(=O)Nc2nc3ccccc3s2)c1	N-glyco inh 90
Cc1noc(C)c1NC(=O)N(C)C[C@H]1Oc2ccc(NC(=O)Cn3cnnn3)cc2C(=O)N([C@@H](C)CO)C[C@@H]1C	none (no result: NSD2 inh, CDK5 inh, Mot1-301 SUMO, ALR inh, N-glyco inh)
COc1ccc2c(c1OC)c(=O)n1c3ccc(OC(C)C(=O)NCCN4CCOCC4)cc3c3ccnc2c31 (stereo unspecified)	none (no result: NSD2 inh)
Cc1c(Cl)cccc1NC(=S)N=Nc1c(O)n(CN2CCOCC2)c2ccccc12	Mot1-301 SUMO 364.7 (no result: NSD2 inh, Casp6 inh)
CC(C)OCCOc1ccc2oc(-c3ccco3)cc(=O)c2c1	Casp6 inh 35
CCOC(=O)N1CCN(C(=O)CS(=O)Cc2nc(-c3ccc(C)cc3)oc2C)CC1 (stereo unspecified)	none (no result: NSD2 inh, ALR inh)
CCOc1ccc(NC(=O)CS(=O)CC(=O)NC2CCCc3ccccc32)cc1 (stereo unspecified)	none (no result: ALR inh, Casp6 inh)
COCc1ccc(C(=O)N2CCCC(CNC(=O)c3ccc(F)cc3)C2)o1 (stereo unspecified)	none
Cc1csc(NC(=O)CSc2nc(=O)n(CCN(C)C)c3c2CCCC3)n1	ALR inh 98
CCn1c(N)c(C(=O)NCCOC)sc1=S	ALR inh 100 (no result: Mot1-301 SUMO, Casp6 inh)
O=C(CSc1ccc2nnc(CCNC(=O)c3ccccc3)n2n1)Nc1ccccc1F	none
CC(=O)Nc1ccc(OCC(O)CN2CCN(c3ccc(Cl)cc3)CC2)cc1 (stereo unspecified)	none (no result: Casp6 inh)
O=C(O)C(Cc1ccccc1)N1C(=O)/C(=C/c2cccs2)SC1=S (stereo unspecified)	none (no result: Mot1-301 SUMO, ALR inh)
O=C(CCN1CCCCC1)NCC[C@H]1CC[C@H](NS(=O)(=O)c2cccc(F)c2)[C@H](CO)O1	none (no result: NSD2 inh, CDK5 inh, Mot1-301 SUMO, ALR inh, N-glyco inh)
CCS(=O)(=O)N1[C@H](C#N)[C@@H](c2ccc(C#CC(C)C)cc2)[C@H]1CO	none (no result: NSD2 inh, CDK5 inh, Mot1-301 SUMO, ALR inh, N-glyco inh)
COc1ccc(-c2cc(=O)c3c(O)c(OC)c(OC)c(OC)c3o2)cc1	none (no result: Mot1-301 SUMO, ALR inh)
O=C(NNS(=O)(=O)c1ccc([N+](=O)[O-])cc1)c1ccc2ccccc2c1O	ALR inh 98
